# Rango-impB inh: inhibitors of Rango-importin beta complex formation | Potency, µM (highest dose often 92.2 µM), for the others: at the top dose inhibition of complex formation | Q14974 | hit rate 0.031% among 340,000 | Rango CFP/YFP FRET sensor + importin beta, 45 min; calls by dose curve;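 further: 0% = DMSO wells and 100% = buffer wells lacking importin beta; nearly all actives have a fitted effect of over 15% in size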
#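 FRET biosensor (snurportin 1 IBB flanked by EYFP and cerulean), 50 nM, with compound 5 min, then 0.125 microM importin beta in PBS, 1 mM DTT, 0.02% Tween-20, 0.1% BSA. CFP/YFP ratio read after 45 min at room temperature; pre-read flags interference.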
# Tb PFK inh: T. brucei PFK enzyme inhibition; O15648; T. brucei PFK, ADP-Glo luminescence; Potency, µM (titrated, usually from 57.5 µM), for inactives: at the highest dose activity, negative = inhibition, most hits filed as inhibitors; hit rate 0.17% among 330,000;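 further: 0% = uninhibited 1x PFK enzyme wells and -100% = no-enzyme wells; nearly all actives have a fitted effect of over 60% in size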
#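 Activity is normalized to no-enzyme wells (full inhibition) and 1.25 nM enzyme wells (no inhibition). Reaction: 0.5 mM F6P, 0.1 mM ATP, 45 min RT, ADP-Glo luminescence; concentration-response curves fitted and classed by quality.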
# Rango release inh: inhibitors of RanGTP-induced Rango-importin beta complex dissociation; Biochemical FRET Rango-importin beta, RanGTP-induced dissociation; hit rate 0.071% among 340,000; Potency, µM (titrated, usually from 46.1 µM), for the others: at the top dose activity change, negative = inhibition; O95149+P62826; AID 540253; calls by dose curve; further: % of control where 0% means no effect; nearly all actives have a fitted effect of over 45% in size
#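 Compounds preincubate 5 min with complex of recombinant Rango and importin beta in PBS with 1 mM DTT. Ran (0.6 uM) loaded with 2 mM GTP plus 0.2 uM RCC1 starts dissociation; FRET is recorded 45 min later.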
# PKM2 activator: PKM2 (human) enzyme activation | Potency, µM (titrated, usually from 57.5 µM), inactives show at the highest dose activation, hits mostly activators | AID 1631 | hit rate 0.34% among 260,000 | P14618 | purified PKM2, Kinase-Glo ATP luminescence, activation; response scale: 0% is enzyme alone, no compound; further: on the % scale 0 is the no-effect control and ±100 the full control effect; nearly all actives have a fitted effect of over 55% in size
# Target sequence (P14618 whole entry, looked up): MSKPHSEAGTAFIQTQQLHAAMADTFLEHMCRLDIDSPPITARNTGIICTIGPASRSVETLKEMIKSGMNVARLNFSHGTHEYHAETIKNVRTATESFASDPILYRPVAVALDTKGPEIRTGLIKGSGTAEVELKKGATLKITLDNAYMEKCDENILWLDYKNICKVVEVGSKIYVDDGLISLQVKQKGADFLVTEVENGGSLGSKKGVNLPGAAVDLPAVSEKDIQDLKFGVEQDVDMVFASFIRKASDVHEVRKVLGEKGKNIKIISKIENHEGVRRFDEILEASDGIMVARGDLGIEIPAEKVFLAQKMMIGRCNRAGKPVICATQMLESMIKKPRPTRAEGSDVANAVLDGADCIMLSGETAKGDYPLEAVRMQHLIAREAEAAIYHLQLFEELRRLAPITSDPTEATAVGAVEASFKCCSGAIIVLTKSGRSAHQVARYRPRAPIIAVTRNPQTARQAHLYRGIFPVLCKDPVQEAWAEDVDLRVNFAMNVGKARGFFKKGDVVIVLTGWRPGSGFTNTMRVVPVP
#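 ATP formation by purified human PK-M2, quantified via coupled luciferase luminescence after 1 h at room temperature with 0.1 mM ADP and 0.5 mM PEP final.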
# ELG1 repair inh: blocks ELG1-dependent DNA repair in HEK293T cells | hit rate 2.3% among 330,000 | Potency, µM (highest dose often 46.1 µM), inactives show at the top dose activity change, negative = inhibition, most hits filed as inhibitors | HEK293T ELG1-luciferase reporter, luminescence, 16 h; DNA damage induced by 5-fluorouridine | AID 504467; further: on the % scale 0 is the no-effect control and ±100 the full control effect; nearly all actives have a fitted effect of over 55% in size
#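 In this reporter screen, reduction of luminescence relative to DMSO vehicle indicated activity. Compounds and 5-fluorouridine were added together to 2,000 cells per well, incubated for 16 hr at 37 °C, then developed with ONE-Glo.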
# Tb PGK inh: inhibitors of T. brucei phosphoglycerate kinase; P07378; PGK/GAPDH coupled, Kinase-Glo luminescence, 60 min; Potency, µM (titrated, usually from 57.5 µM), for the others: at the highest dose activity change, negative = inhibition, usual class: inhibitors; hit rate 0.043% among 380,000; AID 602233; further: on the % scale 0 is the no-effect control and ±100 the full control effect; nearly all actives have a fitted effect of over 60% in size
#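 Recombinant glycosomal PGK reaction used 1,3-bisphosphoglycerate generated in-well by GAPDH (100nM final) in 100mM TEA pH 7.6, 5mM MgCl2, 0.01% Tween-20. After 60 minutes at room temperature, ATP was read by Kinase-Glo Plus luminescence end-point.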
# ELG1 FLuc counter: luciferase inhibition in cell-free luciferin readout for ELG1 hits | shares compounds with ELG1 repair inh | cell-free firefly luciferase luminescence counter-screen, ViewLux | Potency, µM (titrated, usually from 46.1 µM), for inactives: top-dose activity change, negative = inhibition, most hits filed as inhibitors | hit rate 3% among 350 | AID 624247; further: on the % scale 0 is the no-effect control and ±100 the full control effect
# ELG1 Luc conf: confirmation of human ELG1-dependent DNA repair inhibitors; shares compounds with ELG1 repair inh; AID 624248; HEK293T ELG1-luciferase levels, luminescence; cells co-treated with 5-fluorouridine; Potency, µM (series often up to 46.1 µM), without a hit: at the highest dose activity change, negative = inhibition, most hits filed as inhibitors; hit rate 68% among 670; further: on the % scale 0 is the no-effect control and ±100 the full control effect; nearly all actives have a fitted effect of over 55% in size
# ELG1 MMS Luc: confirmation of human ELG1 repair inhibitors, MMS stimulated; shares compounds with ELG1 repair inh; HEK293T luciferase-tagged ELG1 level, MMS stimulated; Potency, µM (doses to about 46.1 µM), for inactives: at the top dose activity change, negative = inhibition, usual class: inhibitors; hit rate 53% among 670; AID 624249; further: on the % scale 0 is the no-effect control and ±100 the full control effect; nearly all actives have a fitted effect of over 60% in size
# ELG1 5-FU: confirmation of ELG1 repair inhibitors: viability with 5FU; 670 tested, under 10 active; cell viability with 5-FU, ELG1-dependent repair; Potency, µM (highest dose often 46.1 µM), without a hit: at the top dose activity change, negative = viability loss, actives largely listed as cytotoxic; AID 624250; shares compounds with ELG1 repair inh;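 further: ELG1-luc HEK293T cells cotreated with 5-fluorouridine at 10 µM final; viability measured 16 h after compound addition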
# ELG1 MMS cell: confirmation of ELG1 repair inhibitors: viability with MMS. shares compounds with ELG1 repair inh. Cell viability with MMS, ELG1-dependent DNA repair. Potency, µM (titrated, usually from 46.1 µM), inactives show at the top dose activity change, negative = viability loss, most hits filed as cytotoxic. hit rate 33% among 670;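 further: ELG1-luc HEK293T cells co-treated with 10 µM MMS; viability read 16 h after compound addition; on the % scale 0 is the no-effect control and ±100 the full control effect; nearly all actives have a fitted effect of over 60% in size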
# Cell viab unstim: counter-screen for ELG1 repair inhibitors: unstimulated cell viability. shares compounds with ELG1 repair inh. cell viability counter-screen, unstimulated, luminescence. Potency, µM (series often up to 45.9 µM), for the others: at the top dose activity change, negative = loss of viability, actives largely listed as cytotoxic. hit rate 8% among 900;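 further: compound exposure lasted 16 hours before reading; on the % scale 0 is the no-effect control and ±100 the full control effect; nearly all actives have a fitted effect of over 55% in size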
# FLuc biochem: firefly luciferase inhibition counter-screen. shares compounds with ELG1 repair inh. purified firefly luciferase, luminescence counter-screen. Potency, µM (doses to about 57.5 µM), inactives show at the highest dose activity, negative = inhibition, usual class: inhibitors. hit rate 10% among 350; further: on the % scale 0 is the no-effect control and ±100 the full control effect
# Starred values were filed as active, the others as inactive; ? = inconclusive; . = no result shown. Only some compounds are listed: those with a hit (about 2.4% of all), similar ones and a draw of the others. Unless noted, the call rests on the fitted dose curve; in most records, active means well fitted curve in the direction sought with a large enough effect; inconclusive means small, poorly fitted or top-dose-only effect, or another doubt; inactive means no such curve, though single readings can be large; an effect the other way counts as inactive or inconclusive. Potency means the concentration at half of the fitted maximal effect.
SMILES,Rango-impB inh,Tb PFK inh,Rango release inh,PKM2 activator,ELG1 repair inh,Tb PGK inh,ELG1 Luc conf,ELG1 MMS Luc,ELG1 5-FU,ELG1 MMS cell,Cell viab unstim,others
Cc1c(C(C)C)c(=O)n(-c2ccc(S(=O)(=O)NC3CCCCC3)cc2)n1C,2%,-1%,13%,6%,2.1µM*,-3%,?,2.2µM*,-12%,2.5µM*,?,
Cc1ccc2c(=O)cc(CSc3ncn[nH]3)[nH]c2c1C,.,.,.,.,.,-2%,.,.,.,.,.,
Cc1nnc(SCCn2c(N3CCN(Cc4ccccc4)CC3)nc3c2c(=O)[nH]c(=O)n3C)s1,2%,-1%,27%,-3%,?,1%,.,.,.,.,.,
COc1ccc(C2=NN(C(=O)CSc3nnc(C)n3C)C(c3ccco3)C2)cc1 (stereo not drawn),4%,0%,8%,-9%,0%,-6%,.,.,.,.,.,
Cc1ccc(S(=O)(=O)c2cc(OC(=O)c3ccco3)ccc2OC(=O)c2ccco2)cc1,-4%,-5%,-8%,11%,-3%,-3%,.,.,.,.,.,
Cc1cccc(N2CCN(C3=NC(=O)/C(=C\c4cn[nH]c4-c4ccccc4)S3)CC2)c1,1%,1%,13%,0%,2.3µM*,-9%,1.4µM*,11µM*,?,?,?,ELG1 FLuc counter=19%;FLuc biochem=-2%
O=C(N/N=C/c1cc(Br)cc(Br)c1O)c1ccncc1,?,2%,?,?,?,-9%,.,.,.,.,.,
COc1ccc(-c2cc(-c3nnc(COC(=O)c4ccc(O)cc4)o3)c3ccccc3n2)cc1OC,?,-3%,?,3%,?,-6%,.,.,.,.,.,
COc1ccc2c(c1)c(CC(=O)Nc1cccc(S(N)(=O)=O)c1)c(C)n2C(=O)c1ccc(Cl)cc1,-1%,0%,17%,-1%,18µM*,-7%,14µM*,18µM*,?,?,?,ELG1 FLuc counter=-5%;FLuc biochem=4%

# Bioassay records (PubChem BioAssay)
